Compound activity: PubChem, National Center for Advancing Translational Sciences (NCATS)
BAZ2B block: blocks human BAZ2B; AlphaScreen BAZ2B-H3K14Ac peptide displacement; Potency, µM (series often up to 114 µM), for the others: at the highest dose activity change, negative = inhibition, actives largely listed as inhibitors; 360,000 compounds, 4.4% hits; also: % is scaled to controls: 0 for no effect and ±100 for the full control effect; nearly all actives have a fitted effect of over 60% in size
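In this displacement format the biotinylated H3(5-23) peptide acetylated at Lys14 serves as ligand at 50 nM, with BAZ2B at 50 nM in PBS pH 7.4 containing 0.01% Tween-20. Donor and acceptor beads are 10 ug/mL final.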
L3MBTL1 block: inhibitors of human L3MBTL1 | Q9Y468 | AlphaScreen L3MBTL1–H3K9me1 peptide binding | Potency, µM (doses to about 57.1 µM), without a hit: at the top dose activity, negative = inhibition, actives largely listed as inhibitors | 230,000 compounds, 0.66% hits | AID 485360; also: % is scaled to controls: 0 for no effect and ±100 for the full control effect; nearly all actives have a fitted effect of over 60% in size
Target sequence (Q9Y468 whole entry, looked up): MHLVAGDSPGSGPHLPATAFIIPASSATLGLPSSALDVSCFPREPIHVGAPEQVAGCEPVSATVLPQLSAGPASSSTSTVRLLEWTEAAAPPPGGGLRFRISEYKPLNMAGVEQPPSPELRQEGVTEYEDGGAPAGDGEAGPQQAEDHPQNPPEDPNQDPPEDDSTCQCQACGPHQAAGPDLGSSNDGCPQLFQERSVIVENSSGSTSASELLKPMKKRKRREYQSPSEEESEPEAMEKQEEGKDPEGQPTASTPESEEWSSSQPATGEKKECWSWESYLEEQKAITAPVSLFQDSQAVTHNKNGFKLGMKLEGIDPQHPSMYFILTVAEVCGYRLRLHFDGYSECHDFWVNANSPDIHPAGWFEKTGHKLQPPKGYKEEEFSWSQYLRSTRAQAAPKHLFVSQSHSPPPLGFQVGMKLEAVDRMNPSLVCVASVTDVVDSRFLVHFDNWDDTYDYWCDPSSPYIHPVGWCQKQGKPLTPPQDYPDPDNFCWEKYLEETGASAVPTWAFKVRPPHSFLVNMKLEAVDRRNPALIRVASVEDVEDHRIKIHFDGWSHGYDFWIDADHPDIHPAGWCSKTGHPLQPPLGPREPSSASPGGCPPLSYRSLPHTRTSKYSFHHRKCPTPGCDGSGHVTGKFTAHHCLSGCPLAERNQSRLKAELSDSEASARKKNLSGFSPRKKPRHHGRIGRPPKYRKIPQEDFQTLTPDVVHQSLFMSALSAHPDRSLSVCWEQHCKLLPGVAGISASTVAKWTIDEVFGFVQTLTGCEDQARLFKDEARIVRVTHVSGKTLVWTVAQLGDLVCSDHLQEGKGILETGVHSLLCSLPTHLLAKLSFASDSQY
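Read-out is AlphaScreen signal from streptavidin donor and nickel chelate acceptor beads (10 ug/mL final each) bridging L3MBTL1 (50 nM) and biotinylated K9-monomethylated H3(1-15) peptide (75 nM), after 30 min compound exposure at room temperature.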
Sfp PPTase inh: blocks B. subtilis Sfp PPTase activity; Potency, µM, inactives show largest response in the series, negative = inhibition, usual class: inhibitors; 310,000 compounds, 3.5% hits; AID 1490; Q9F4F7; Biochemical Sfp PPTase activity, qHTS;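 also: the enzyme is Sfp with the accession as filed and its product quenches rhodamine fluorescence; 0% = enzyme reaction without inhibitor and -100% = no enzyme wells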
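With Hepes-Na pH 7.6 buffer containing 10 mM MgCl2, Sfp (15 nM) modified BHQ-2-YbbR (12.5 uM) using rhodamine-CoA (5 uM). Two reads 30 minutes apart at 525/598 nm yielded each well's rate.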
G9a inh: inhibitors of human histone lysine methyltransferase G9a. Q96KQ7. G9a H3K9 monomethylation, AlphaScreen, 2 h. 350,000 compounds, 8.8% hits. AID 504332. Potency, µM (series often up to 102 µM), for inactives: at the highest dose activity, negative = inhibition, hits mostly inhibitors; also: % is scaled to controls: 0 for no effect and ±100 for the full control effect; nearly all actives have a fitted effect of over 75% in size
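Quantitative HTS format: methyltransferase activity on a biotin-tagged H3K9 peptide is measured by AlphaScreen, using a rabbit anti-monomethyl-H3K9 antibody with streptavidin donor and anti-IgG acceptor beads. Final levels are 20 nM enzyme, 500 nM peptide, 20 uM SAM; 2 h RT.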
HP1b binding inh: blocks HP1-beta chromodomain binding to methylated histone tails; Potency, µM (doses to about 114 µM), inactives show at the top dose activity change, negative = inhibition, hits mostly inhibitors; AlphaScreen HP1-beta / biotin-H3K9me3 peptide binding; P83916; 390,000 compounds, 0.56% hits; also: nearly all actives have a fitted effect of over 70% in size
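HP1-beta protein (50 nM final) preincubated 30 min at room temperature with biotinylated H3(1-18)K9me3 peptide (50 nM) in PBS pH 7.4, 0.01% Tween-20, then compound added for 30 min. AlphaScreen streptavidin donor/nickel chelate acceptor beads (10 ug/mL final), 30 min dark, luminescence read.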
JMJD2A Tudor inh: blocks the human JMJD2A Tudor domain; O75164; AlphaScreen JMJD2A-Tudor / H3K4me3 peptide binding; Potency, µM (titrated, usually from 114 µM), without a hit: top-dose activity change, negative = inhibition, usual class: inhibitors; 390,000 compounds, 4.4% hits; AID 504339; also: % is scaled to controls: 0 for no effect and ±100 for the full control effect; nearly all actives have a fitted effect of over 50% in size
Numbers without * were called inactive; ? = inconclusive; · = no result shown; [ ] = another dose, or the depositor's remark. The list is not random: actives were taken first. Their share in the collection is about 12%. Calls follow the shape of the dose curve; as a rule, active = well fitted curve in the direction sought with a large enough effect; inconclusive = small, poorly fitted or top-dose-only effect, or another doubt; inactive = no such curve, though single readings can be large; an effect the other way counts as inactive or inconclusive. Potency is read from the fitted curve at half-maximal effect.

SMILES	BAZ2B block	L3MBTL1 block	Sfp PPTase inh	G9a inh	HP1b binding inh	JMJD2A Tudor inh
CC(C)NC(=O)c1ccc(C(C)C)cc1	-6%	·	6%	22%	-19%	-14%
Cn1c(=O)[nH]c(=O)c2c1nc(N1CCCCC1)n2CCCSc1nnnn1-c1ccccc1	-39%	-14%	-3%	-47%[59 µM]	23%	-14%
C=CCNC(=O)/C(C#N)=C/c1c(N2CCN(c3ccc(OC)cc3)CC2)nc2c(C)cccn2c1=O	?	·	12%	13%[2.33 µM]	?	25µM*
CCn1c(SCc2c(F)cccc2Cl)nc(=O)c2c(C(=O)OC)cc(C3CC3)nc21	-13%	·	·	-27%[59 µM]	13%[57 µM]	-32%
O=C(O)c1ccc(/C=N/NC(=O)c2cc3ccccc3cc2O)cc1	·	32µM*	·	·	-6%	-29%
Cc1c(Cl)cnc(NC(=O)COC(=O)c2nn(C)c(=O)c3ccccc23)c1Cl	?	-4%	-7%	45µM*	14%	-24%
O=C(O)c1ccc2c(c1Nc1ccccc1)C(=O)c1ccccc1C2=O	?	-24%	-22%	40µM*	40µM*	50µM*
C=CCn1c(-c2csc(-c3ccc(OC)c(OC)c3)n2)n[nH]c1=S	-8%	10%	16%	2.2µM*	24%	7.9µM*
CCN(CC)c1cc2nonc2c2nonc12	51%	19%	-4%	9%[59 µM]	48%	23%
O=C(COc1ccc2ccccc2c1)NN1C(=O)c2ccccc2C1=O	9%	9%	7%	-1%[59 µM]	10%	89µM*
O=C(COc1ccccc1Cl)OCc1cc(=O)n2nc(-c3cccs3)sc2n1	-3%	·	·	9%[59 µM]	-28%	-22%
CCOC(=O)/C(N=Nc1c(C)n(C)n(-c2ccccc2)c1=O)=C(/O)c1ccccc1	?	·	-7%	5%	27%	-1%
CC1CCCN(CCOCCOc2ccc(Br)cc2Cl)C1 (stereo not drawn)	?	6%	-25%	10µM*	?	2.8µM*
Cc1cc(COc2ccccc2O)on1	6%	·	3%	71µM*	47%	2%
Cc1ccc(C2CC(C(F)F)n3ncc(C(=O)Nc4cnn(Cc5ccccc5C)c4)c3N2)cc1 (stereo not drawn)	8%	-5%	11%	45µM*	1%	-23%
CCOc1ccc(NC(=O)c2sc3nc(-c4ccc(OC)cc4)cn3c2C)cc1	-7%	·	·	-3%[59 µM]	17%[57 µM]	-15%
CC(=O)c1ccccc1OCC(O)CN1CCN(CCN2C(=O)c3cccc4cccc(c34)C2=O)CC1 (stereo not drawn)	-29%	-8%	10%	23%[12.7 µM]	17%	-27%
CN(C)/C=N/C(=S)Nc1ccc(Cl)cc1	-25%	-7%	-12%	-5%	5%	-23%
CC(=O)Nc1c(Cl)c2c(c(Cl)c1Br)-c1ccc(Cl)cc1C2	·	·	·	·	10%[57 µM]	-3%
NC(=O)c1sc2nc3c(c(-c4ccco4)c2c1N)CCCC3	-19%	·	-12%	-28%[59 µM]	27%	-24%
COc1ccc(-c2cn(-c3ccc(C)c(Cl)c3)c(=S)[nH]2)cc1OC	-10%	·	-24%	50µM*	-4%	-15%
COc1c(-c2coc3cc4c(cc3c2=O)CC(O)C(C)(C)O4)ccc2c1C=CC(C)(C)O2 (stereo not drawn)	·	·	-40%	?	·	·
COc1ccc(N2CCN(C3CCCN(S(=O)(=O)c4ccccc4)C3)CC2)cc1 (stereo not drawn)	71µM*	·	3%	·	?	?
N#CC1=C(SCC(N)=O)NC2=C(C(=O)c3ccccc32)C1c1ccc(Cl)cc1 (stereo not drawn)	-2%	-7%	2%	50µM*	21%	-34%
Cc1[nH]c2ccccc2c1CCNS(=O)(=O)c1ccc(S(N)(=O)=O)cc1	-17%	·	12%	19%	0%	?
COc1ccc(CC(=O)N(C)Cc2ccc(OC(F)F)cc2)cc1S(=O)(=O)N1CCOCC1	·	·	·	·	75%	-3%
